Experimental data reported in PubChem BioAssay AID1021 (Emory University Molecular Libraries Screening Center, 2008).
In all, about 220,000 compounds went through this assay and about 2,100 (0.95%) were called active. For the sample, actives were picked, then their nearest neighbours and some compounds at random. Unmarked numbers belong to inactive results.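 How the source made its calls: active means compounds that cut the binding signal by more than half at the single screening dose; inactive means the rest.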

Biological target: Induced myeloid leukemia cell differentiation protein Mcl-1 (Homo sapiens) (UniProt Q07820)
Assay: Mcl-1/Bid binding inhibitors, primary screen, biochemical, TR-FRET, 1536-well (AID 1021);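 further: His-tagged Mcl-1 with europium anti-His antibody binding Bid BH3 peptide; 0% = Mcl-1 plus peptide wells and 100% = peptide-only wells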
Details: TR-FRET Mcl-1/Bid-Dy647 peptide binding, at 21.7 µM, hits give high values

Sequence of Induced myeloid leukemia cell differentiation protein Mcl-1 (Homo sapiens) (Q07820 whole entry, looked up): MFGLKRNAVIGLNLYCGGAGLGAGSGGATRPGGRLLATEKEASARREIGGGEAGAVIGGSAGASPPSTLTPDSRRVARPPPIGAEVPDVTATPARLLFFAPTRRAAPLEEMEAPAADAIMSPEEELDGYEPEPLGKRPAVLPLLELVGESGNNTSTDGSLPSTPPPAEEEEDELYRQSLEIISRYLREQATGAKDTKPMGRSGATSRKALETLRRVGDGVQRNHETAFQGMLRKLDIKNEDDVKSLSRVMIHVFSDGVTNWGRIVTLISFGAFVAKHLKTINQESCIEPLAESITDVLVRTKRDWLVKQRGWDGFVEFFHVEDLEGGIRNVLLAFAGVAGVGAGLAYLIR

SMILES	inhibition
O=C(Oc1cccc(N2C(=O)C3C4c5ccccc5C(c5ccccc54)C3C2=O)c1)c1ccco1 (stereo unspecified)	92% (active)
N#Cc1c(NCCO)ccc([N+](=O)[O-])c1NCCO	-25.7%
CN(C)c1ccc(/C=C/C(=O)c2ccc(O)cc2)cc1[N+](=O)[O-]	-2.27%
COc1ccc(-c2csc3ncnc(Oc4ccc5c(C)cc(=O)oc5c4)c23)cc1	63.3% (active)
CCc1ccccc1NC(=O)CSc1nnc(-c2ccncc2)o1	-14.6%
Cn1nccc1NC(=O)Nc1ccc(OC(F)(F)F)cc1	-8.69%
Cc1cc(F)ccc1NC(=O)C(C)n1c2ccccc2c2nc(=O)cc(C)n21 (stereo unspecified)	-4.95%
Cc1cc(=O)oc2c(C(=O)c3ccccc3)c(OCC(N)=O)ccc12	-15.3%
CCOC(=O)CNC(=O)CSc1nnc(-c2cccc(OC)c2)n1CC	-3.85%
O=C(O/N=C(/c1ccccc1)c1ccncc1)c1ccccc1[N+](=O)[O-]	-11.8%
CCCCCOc1ccc(CSC2=NCCN2)cc1[N+](=O)[O-]	-26.2%
CCS(=O)(=O)c1ccc(C(=O)NC)c(Cl)c1Cl	-26.1%
N#Cc1cccc(NC(=O)COC(=O)c2ccccc2C(=O)c2ccc(Cl)c([N+](=O)[O-])c2)c1	-7.05%
CN(NC(=O)C1CC(=O)N(c2ccccc2)C1)C1=NS(=O)(=O)c2ccccc21 (stereo unspecified)	-8.25%
NC1=NC(=O)S/C1=C\c1ccc(O)cc1	-45.3%
O=C(Nc1nnc(SCc2ccccc2)s1)c1ccco1	-46.6%
O=C(CCCl)Nc1ccc(S(=O)(=O)NCc2ccco2)cc1	-69.5%
O=C(Nc1ccc2c(c1)OCO2)c1ccc(N2C(=O)c3ccccc3C2=O)cc1	56.4% (active)
COc1ccc(N2C(=O)C3CCCN3C2c2cccc(OC)c2)cc1 (stereo unspecified)	-26.8%
COc1ccc(C(=O)C2CCCN(Cc3ccc4nonc4c3)C2)c(C)c1 (stereo unspecified)	-14.3%
COc1ccc2[nH]c3c(=O)n(Cc4ccco4)cnc3c2c1	72.9% (active)
CCNC(=S)N1CCN(c2ncccn2)CC1	-29.3%
O=[N+]([O-])c1cccc(-c2nnc3c4ccccc4c4ccccc4n23)c1	52.9% (active)
CCC(CC)C(=O)N1CC(=O)Nc2ccc(Br)cc2C1c1ccccc1 (stereo unspecified)	-3.97%

SMILES	inhibition
CCc1ccccc1N1CN(Cc2ccco2)CNC1=S	-26.9%
COc1ccc(Cl)cc1C(=O)NCc1cn(C)nc1C	-17.2%
O=C(CN1CCCCCC1)NCCN1C(=O)S/C(=C\c2ccccc2Cl)C1=O	-7.27%
CC(O)CNCCOc1cccc(Oc2ccccc2)c1 (stereo unspecified)	-8.32%
COC(=O)[C@H](CC(C)C)NC(=O)N1CCCCC1C (stereo partly specified)	-3.65%
O=C1NNC(c2ccccc2)=N/C1=C\c1ccc(Cl)cc1	-13.5%
COc1cccc(NC(=O)CN(C)C(C)C(=O)Nc2ccc(C#N)cc2)c1 (stereo unspecified)	-15.1%
CCN(CC)c1ccc(NC(=O)C2CCC(CNc3c(N4CCCC4)c(=O)c3=O)CC2)c(C)c1 (stereo unspecified)	-70.9%
COc1cccc(C(=O)Nc2cccnc2)c1OC	-18.8%
O=C(O)CCc1cccnc1	-29.9%
CCCCN1Cc2c(nc3cc(-c4ccccc4)[nH]n3c2=O)C1=O	-37.8%
C#CCOCCOCCOCCNc1nc(N2CCN(C(=O)C(Cc3ccc(O)cc3)n3cc(C(N)CC(C)C)nn3)CC2)nc(N2CCN(C(=O)C(Cc3ccc(O)cc3)n3cc(C(N)C(C)CC)nn3)CC2)n1 (stereo unspecified)	-1.6%
COCCCNc1nc2c(-c3cccc(C(F)(F)F)c3)nnn2c2ccccc12	-13.1%
NS(=O)(=O)c1cccc(NC(=O)COC(=O)/C=C/c2ccco2)c1	-10.4%
CC1(C)OC(=O)N2CCc3ccccc3C21C (stereo unspecified)	6.73%
COc1cccc(-c2nnc(SCCOc3ccc4c(C)cc(=O)oc4c3)o2)c1	-1.18%
Nc1nnc(SCC(=O)NC2CCCc3ccccc32)s1 (stereo unspecified)	-21.1%
O=C(CS(=O)(=O)c1ccc(C(F)(F)F)cn1)NNC(=O)c1ccccc1	-2.12%
COc1cc(OC)nc(N/N=C(\c2ccccc2)c2ccncc2)n1	1.66%
Cc1cccc(OCc2ccc(C(=O)Nc3ccc(F)cc3)cc2)c1	11%
CCn1c(SCC(=O)NCc2ccco2)nnc1-c1ccc(N)cc1	75.2% (active)
CS(=O)(=O)c1ccc2nc(NC(=O)CN3CCCCCC3)sc2c1	55.1% (active)
COc1cc(/C=N/NC(=O)CCc2n[nH]c(=O)[nH]c2=O)ccc1O	-25.6%
N#CCC(=O)N/N=C/c1cn(Cc2ccc3ccccc3c2)c2ccccc12	25.7%

SMILES	inhibition
O=C(CN1CCCC1)N1CCN(c2ccccc2)CC1	-53.9%
CCOc1cc(C(=O)OCC(=O)Nc2cccc(C)c2)ccc1OCC(=O)N1CCOCC1	-54%
O=C(Cn1nnc(-c2ccccc2)n1)N/N=C/c1ccc(-c2ccc(Cl)cc2)o1	61% (active)
CC(C)C(=O)N1CCC2(CC1)Oc1ccc(F)cc1C(=O)C21CC(c2ccccc2)=NO1 (stereo unspecified)	-8.72%
COc1ccc(-n2c(C)nc3c(cnn3-c3ccccc3)c2=O)cc1	-3.33%
Cc1ccc2c(c1)C1CN(C)CCC1N2C(=S)Nc1ccc(OC(F)F)cc1 (stereo unspecified)	-15.3%
COc1ccccc1NC(=O)/C=C/C(=O)O	-31.9%
CCc1cc2c(N3CCN(c4nnc(CC)s4)CC3)ncnc2s1	56.7% (active)
Cc1cc(/C=C2/C(=N)N3C(=NC2=O)SN=C3S(C)(=O)=O)c(C)n1-c1ccccc1	-35.9%
CCC(CC)NC(=O)CSc1nnc(-c2c[nH]c3ccccc23)o1	1.1%
CCO[C@@H]1OC(C(=O)NCc2nc3ccccc3[nH]2)=C[C@H](C2CCCCC2)[C@H]1CCCO	5.02%
CCCCCC(=O)Nc1ccc(-c2cn3cccnc3n2)cc1	-4.56%
CN(C)/C(CN1CCCCC1)=C1\N=C(c2ccccc2)OC1=O	65.5% (active)
COC(=O)CCCC1=CC2=C(c3ccccc3)C(=O)C(C)(OC(=O)C3CCCC3)C(=O)C2=CN1c1ccc(OC)cc1 (stereo unspecified)	-60.4%
CCn1c(COc2ccccc2)nnc1SCC(=O)NCc1ccco1	-25.4%
Cn1c(CSCC(=O)Nc2ccccc2)nnc1SCc1ccccc1	1.29%
O=C(C(NS(=O)(=O)c1cccc2nsnc12)c1ccccc1)N1CCN(c2ccccc2)CC1 (stereo unspecified)	-29.6%
COC(=O)CN1C(=O)C(O)=C(C(C)=O)C1c1ccc([N+](=O)[O-])cc1 (stereo unspecified)	-31.9%
O=C(O)CSCC(=O)Nc1cccc(C(F)(F)F)c1	-0.04%
Cc1ccc(NNC(=O)C2CCC2)cc1C	-13%
Cc1ccsc1/C=C1\SC(N2CCOCC2)=NC1=O	-15.9%
CC(=O)NC(CC(=O)O)c1ccc(F)cc1 (stereo unspecified)	-2.56%
Cc1ccc(Nc2cc(=O)n(C3CCCCC3)c(=O)[nH]2)cc1C	94.6% (active)
N=C1/C(=C/c2cccn2-c2cccc([N+](=O)[O-])c2)C(=O)N=C2SC=CN12	71.5% (active)

SMILES	inhibition
COc1ccc(CCNC(=O)COC(=O)C2CCCCC2)cc1	-25.9%
Cc1cccc(NC(=S)NC23CN4CN(CN(C4)C2)C3)c1	-75.3%
O=C(C1CCCO1)N(c1ccc(F)cc1)C1C=CS(=O)(=O)C1 (stereo unspecified)	-15.9%
Cc1ccc(S(=O)(=O)c2ccc(Cl)cc2)cc1S(=O)(=O)NC(C(=O)O)C(C)C (stereo unspecified)	4.83%
CC(NC(=O)COC(=O)c1ccc2c(c1)OCO2)c1ccccc1 (stereo unspecified)	-4.79%
Cc1c(/C=N\NC(=O)c2cc3ccccc3o2)c2ccccc2n1C	-24.8%
O=C(Nc1cccnc1)c1cc2cc(Br)ccc2oc1=O	59.5% (active)
Cc1ccc(S/C(=N\S(=O)(=O)c2ccc(Cl)cc2)c2ccccc2)cc1	61.7% (active)
Oc1ccc(-c2nncn2-c2ccccc2)cc1	-19.8%
CCOC(=O)c1cnc2[nH]c3ccccc3n2c1=O	10.7%
COc1ccc2c(c1)C(C)=CC(C)(C)N2C(=O)Nc1ccccc1	-36.6%
Cc1cccc(C2C3=C(CCCC3=O)N=C3c4ccccc4C(=O)C32)c1 (stereo unspecified)	-45%
Cc1ccc(-c2noc(CSc3nnnn3-c3ccccc3)n2)cc1	0.82%
FC(F)(F)c1cccc(N/N=C/c2ccccc2)c1	93.7% (active)
O=C(COC(=O)Cn1cnc2ccccc21)Nc1cccc2c1C(=O)c1ccccc1C2=O	52.5% (active)
O=C(O)c1ccc(/C=N/Nc2nc(N3CCCCC3)nc(N3CCCCC3)n2)cc1	5.5%
O=C(NC1CC1)c1ccc2c(c1)NC(=O)c1ccccc1S2	-30.3%
CC(C)CC(=O)NC(=S)NNC(=O)c1cccc([N+](=O)[O-])c1	-73.3%
O=S(=O)(c1ccccc1)N(CC(O)CN1CCCCC1)c1ccccc1 (stereo unspecified)	-28.8%
COc1ccc(C(=O)NNS(=O)(=O)c2ccc(C)cc2)cc1	-16.3%
Cc1cc(NS(=O)(=O)c2ccc(NC(=O)c3cccc(OC(F)F)c3)cc2)nc(C)n1	-2.38%
CCOC(=O)c1c(NC(=S)NC(=O)c2ccco2)sc2c1CCCC2	61.4% (active)
COc1cc(OC)cc(C(=O)Nc2ccc(-c3nc4ccccc4o3)c(O)c2)c1	70.7% (active)
Clc1ccc(C[n+]2cc(-c3ccc(Cl)cc3)n3c2CCC3)cc1	-1.66%
